In all, about 5,500 compounds went through this assay and about 2,000 (36%) were called active. Inconclusive results (about 18%) are left out. Rule as the data show it: active = normalized growth mostly below about 0.91 (no sharp cut-off); inconclusive = no clear call, values can overlap the other calls; inactive = mostly above about 0.92. The list shows a part of the results.
Experiment: chemical genetic growth profiling, strain panel (AID 1159580);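 also: tested at 20 µM; growth read once vehicle control cultures reached saturation at 30 °C; 1 = growth at the plate median or of vehicle wells; lower values mean less growth of the strain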
Conditions: S. cerevisiae deletion strains, growth OD

Measured: normalized growth

COc1ccc(C(CC(=O)c2ccccc2)Sc2ccccc2N)cc1OC (stereo unspecified)
inactive: locus YAR019C, strain CDC15, stronger effect = lower value 0.977 | locus YBL105C, strain PKC1, stronger effect = lower value 0.971 | locus YBR135W, strain CKS1, stronger effect = lower value 0.98 | locus YBR136W, strain MEC1, stronger effect = lower value 0.972 | locus YBR160W, strain CDC28, stronger effect = lower value 0.98 | locus YDL017W, strain CDC7, stronger effect = lower value 0.972 | locus YDL028C, strain MPS1, stronger effect = lower value 0.979 | locus YDL101C, strain DUN1, stronger effect = lower value 0.976 | locus YDL108W, strain KIN28, stronger effect = lower value 0.974 | locus YDL132W, strain cdc53, stronger effect = lower value 0.987 | locus YDL214C, strain PRR2, stronger effect = lower value 0.948 | locus YDR052C, strain DBF4, stronger effect = lower value 0.974 | locus YDR054C, strain cdc34, stronger effect = lower value 0.971 | locus YDR226W, strain ADK1, stronger effect = lower value 0.979 | locus YDR477W, strain SNF1, stronger effect = lower value 0.958 | locus YER123W, strain YCK3, stronger effect = lower value 0.935 | locus YER133W, strain GLC7, stronger effect = lower value 0.954 | locus YFL009W, strain cdc4, stronger effect = lower value 0.981 | locus YFL029C, strain CAK1, stronger effect = lower value 0.966 | locus YFR003C, strain YPI1, stronger effect = lower value 0.972 | locus YFR019W, strain FAB1, stronger effect = lower value 0.963 | locus YFR028C, strain CDC14, stronger effect = lower value 0.967 | locus YGR040W, strain KSS1, stronger effect = lower value 0.946 | locus YGR052W, strain FMP48, stronger effect = lower value 1.02 | locus YGR092W, strain DBF2, stronger effect = lower value 0.959 | locus YHR030C, strain SLT2, stronger effect = lower value 0.921 | locus YHR079C, strain IRE1, stronger effect = lower value 0.95 | locus YHR082C, strain KSP1, stronger effect = lower value 0.985 | locus YHR205W, strain SCH9, stronger effect = lower value 0.935 | locus YIL147C, strain SLN1, stronger effect = lower value 0.965 | locus YJL095W, strain BCK1, stronger effect = lower value 0.947 | locus YJL128C, strain PBS2, stronger effect = lower value 0.944 | locus YJL157C, strain FAR1, stronger effect = lower value 0.965 | locus YJR016C, strain ILV3, stronger effect = lower value 0.985 | locus YJR066W, strain TOR1 (second series), stronger effect = lower value 1 | locus YJR066W, strain TOR1, stronger effect = lower value 0.955 | locus YKL048C, strain ELM1, stronger effect = lower value 0.977 | locus YKL067W, strain YNK1, stronger effect = lower value 0.946 | locus YKL101W, strain HSL1, stronger effect = lower value 0.927 | locus YKL193C, strain SDS22, stronger effect = lower value 0.979 | locus YKL203C, strain TOR2, stronger effect = lower value 0.99 | locus YLR113W, strain HOG1, stronger effect = lower value 0.898 | locus YLR133W, strain CKI1, stronger effect = lower value 0.952 | locus YLR403W, strain SFP1, stronger effect = lower value 0.934 | locus YML070W, strain DAK1, stronger effect = lower value 0.941 | locus YMR001C, strain CDC5, stronger effect = lower value 0.965 | locus YMR205C, strain PFK2 (second series), stronger effect = lower value 0.958 | locus YMR277W, strain FCP1, stronger effect = lower value 0.983 | locus YNL006W, strain LST8, stronger effect = lower value 0.984 | locus YNL020C, strain ARK1, stronger effect = lower value 0.961 | locus YNL161W, strain CBK1, stronger effect = lower value 0.978 | locus YNL183C, strain NPR1, stronger effect = lower value 0.966 | locus YNL207W, strain RIO2, stronger effect = lower value 0.975 | locus YNL222W, strain SSU72, stronger effect = lower value 0.979 | locus YNL307C, strain MCK1 (second series), stronger effect = lower value 0.974 | locus YOL078W, strain AVO1, stronger effect = lower value 0.98 | locus YOL136C, strain PFK27, stronger effect = lower value 0.955 | locus YOR061W, strain CKA2, stronger effect = lower value 0.934 | locus YOR119C, strain RIO1, stronger effect = lower value 0.962 | locus YOR231W, strain MKK1, stronger effect = lower value 0.937 | locus YOR329C, strain SCD5, stronger effect = lower value 0.971 | locus YPL031C, strain PHO85, stronger effect = lower value 0.957 | locus YPL153C, strain RAD53, stronger effect = lower value 0.978 | locus YPL204W, strain HRR25, stronger effect = lower value 0.993 | locus YPL209C, strain IPL1, stronger effect = lower value 0.984 | locus YPL256C, strain CLN2, stronger effect = lower value 0.899 | locus YPR025C, strain CCL1, stronger effect = lower value 0.976 | locus YPR106W, strain ISR1, stronger effect = lower value 0.967 | locus YPR111W, strain DBF20, stronger effect = lower value 0.979 | strain NNK1, stronger effect = lower value 0.968 | strain TSCII, stronger effect = lower value 0.973
